Assay results as given in ChEMBL document CHEMBL3988442, “University of Dundee, Small-Polar-MMV Screening Library” (2021).
For some assays here: Potency and affinity values are given separately.

Key:
Design in all cases: scale not given: direction of the effect not stated beside the values
[1] = target: Protein translocase subunit SecA (Escherichia coli (strain K12)) (UniProt P10408); assay: Assay to Identify E. coli SecA ATPase Inhibitors; type: functional; conditions: 30 µM
[2] = target: T1, Ubiquitin-activating enzyme e1, putative (Leishmania donovani (strain BPK282A1)) (UniProt E9BSI1); assay: Leishmania donovani Ubiquitin Activating Enzyme (LdE1); type: functional; conditions: 30 µM
T1 sequence (whole entry): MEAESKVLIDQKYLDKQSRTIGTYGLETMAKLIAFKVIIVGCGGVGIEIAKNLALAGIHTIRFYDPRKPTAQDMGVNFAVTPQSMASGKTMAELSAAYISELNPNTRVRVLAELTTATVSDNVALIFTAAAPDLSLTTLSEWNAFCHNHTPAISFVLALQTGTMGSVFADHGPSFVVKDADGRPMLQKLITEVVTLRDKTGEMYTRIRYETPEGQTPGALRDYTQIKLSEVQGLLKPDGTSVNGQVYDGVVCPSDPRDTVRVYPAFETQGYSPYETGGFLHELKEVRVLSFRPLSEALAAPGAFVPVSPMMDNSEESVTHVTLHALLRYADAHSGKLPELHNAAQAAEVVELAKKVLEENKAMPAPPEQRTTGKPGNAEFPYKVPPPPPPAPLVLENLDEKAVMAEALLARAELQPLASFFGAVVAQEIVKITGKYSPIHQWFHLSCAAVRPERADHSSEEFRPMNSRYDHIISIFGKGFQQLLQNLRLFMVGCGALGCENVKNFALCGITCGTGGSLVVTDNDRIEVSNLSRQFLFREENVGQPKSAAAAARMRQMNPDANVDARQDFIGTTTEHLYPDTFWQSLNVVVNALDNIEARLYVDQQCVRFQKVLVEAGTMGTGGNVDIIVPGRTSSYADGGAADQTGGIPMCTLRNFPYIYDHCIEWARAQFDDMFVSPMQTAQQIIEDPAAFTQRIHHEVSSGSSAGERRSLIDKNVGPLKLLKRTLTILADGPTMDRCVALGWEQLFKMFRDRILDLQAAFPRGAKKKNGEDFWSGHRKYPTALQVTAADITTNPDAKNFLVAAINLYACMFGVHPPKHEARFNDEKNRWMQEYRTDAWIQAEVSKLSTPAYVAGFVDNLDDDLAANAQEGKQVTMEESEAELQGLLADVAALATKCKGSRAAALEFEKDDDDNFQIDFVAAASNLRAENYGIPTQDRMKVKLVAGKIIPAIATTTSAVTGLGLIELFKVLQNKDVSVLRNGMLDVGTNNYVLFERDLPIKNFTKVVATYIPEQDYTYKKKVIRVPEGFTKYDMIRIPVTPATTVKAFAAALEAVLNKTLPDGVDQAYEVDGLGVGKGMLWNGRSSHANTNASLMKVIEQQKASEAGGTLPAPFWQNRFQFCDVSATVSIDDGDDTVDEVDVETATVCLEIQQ

[3] = target: AMP-activated protein kinase, AMPK (Homo sapiens) (UniProt P54646+O43741+P54619+Q9UGJ0+Q9Y478+Q13131+Q9UGI9); assay: AMP-dependent Kinase enzyme assay. An in vitro enzyme assay that detects ADP turnover that is directly proportional to AMPK activity. This uses naive AMPK that is activated during the assay with MK-8722; type: functional; conditions: 30 µM
[4] = target: Sialic acid-binding Ig-like lectin 9 (Homo sapiens) (UniProt Q9Y336); assay: Hs-Siglec9 ALPHAscreen SOP 20170721; conditions: 10 µM
[5] = tested on: Trypanosoma cruzi; assay: Trypanosoma cruzi phosphomannomutase and mannose-1-phosphate guanylyltransferase assay; type: functional; conditions: 10 µM
[6] = target: T2, Arginase-2, mitochondrial (Homo sapiens) (UniProt P78540); assay: in vitro enzyme assay to detect the production of urea directly proportional to the activity of Arginase II; type: functional; conditions: 33.3 µM; note: in the data most compounds retested in dose-response had high values
T2 sequence (whole entry): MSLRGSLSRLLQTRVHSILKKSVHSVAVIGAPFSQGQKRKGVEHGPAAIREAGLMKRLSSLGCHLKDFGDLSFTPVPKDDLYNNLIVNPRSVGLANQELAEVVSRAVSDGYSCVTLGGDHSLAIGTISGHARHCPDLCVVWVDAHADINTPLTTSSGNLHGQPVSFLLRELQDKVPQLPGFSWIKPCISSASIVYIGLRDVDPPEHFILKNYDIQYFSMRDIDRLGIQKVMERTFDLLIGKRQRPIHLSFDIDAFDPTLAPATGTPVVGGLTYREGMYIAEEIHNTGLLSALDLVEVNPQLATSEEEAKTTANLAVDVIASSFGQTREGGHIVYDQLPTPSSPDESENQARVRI

[7] = target: T3, Proteasome subunit beta (Trypanosoma cruzi) (UniProt O96673); assay: Trypanosoma cruzi proteasome chymotrypsin-like activity (TcProtChymo) assay.; note: in the data most compounds retested in dose-response had high values; type: functional; conditions: 9.37 µM
T3 sequence (whole entry): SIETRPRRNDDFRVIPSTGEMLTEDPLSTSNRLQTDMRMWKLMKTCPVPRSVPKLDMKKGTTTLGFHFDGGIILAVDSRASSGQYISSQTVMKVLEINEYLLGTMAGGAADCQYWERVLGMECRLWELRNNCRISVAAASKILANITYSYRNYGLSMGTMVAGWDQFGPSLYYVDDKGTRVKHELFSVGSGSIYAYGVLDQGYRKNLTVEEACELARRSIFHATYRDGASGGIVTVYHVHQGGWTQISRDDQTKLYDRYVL

[8] = species: Homo sapiens; assay: To identify inhibition of the IFN signalling (Jak-Stat) pathway via expression of an eGFP reporter gene under the control of an IFN-stimulated response element (ISRE) containing MxA promoter.; type: functional; conditions: 30 µM
[9] = target: T4, Tyrosyl-tRNA synthetase, putative (Trypanosoma cruzi (strain CL Brener)) (UniProt Q4DSP6); assay: Trypanosoma cruzi tyrosyl tRNA synthetase (TcYRS) _High Tyrosine SOP; type: functional; conditions: 30 µM; note: in the data most compounds retested in dose-response had high values
T4 sequence (whole entry): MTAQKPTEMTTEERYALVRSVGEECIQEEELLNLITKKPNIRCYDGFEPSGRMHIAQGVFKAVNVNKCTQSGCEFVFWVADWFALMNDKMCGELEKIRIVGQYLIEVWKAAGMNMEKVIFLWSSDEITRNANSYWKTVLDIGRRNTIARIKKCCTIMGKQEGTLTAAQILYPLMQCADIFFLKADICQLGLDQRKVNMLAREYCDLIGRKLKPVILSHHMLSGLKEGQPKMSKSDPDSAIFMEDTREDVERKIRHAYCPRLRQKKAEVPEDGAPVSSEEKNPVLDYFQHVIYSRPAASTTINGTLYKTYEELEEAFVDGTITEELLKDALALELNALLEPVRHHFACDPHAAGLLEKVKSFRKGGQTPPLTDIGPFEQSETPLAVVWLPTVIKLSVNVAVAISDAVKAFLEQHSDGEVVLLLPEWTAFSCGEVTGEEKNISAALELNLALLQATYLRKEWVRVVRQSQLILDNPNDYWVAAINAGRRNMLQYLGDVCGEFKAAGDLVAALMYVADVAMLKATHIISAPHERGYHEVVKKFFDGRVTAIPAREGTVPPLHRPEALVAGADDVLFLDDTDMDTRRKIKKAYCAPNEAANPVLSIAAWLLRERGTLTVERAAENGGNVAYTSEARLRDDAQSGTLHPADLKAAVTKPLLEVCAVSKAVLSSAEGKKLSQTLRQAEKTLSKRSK

[10] = target: T4, Tyrosyl-tRNA synthetase, putative (Trypanosoma cruzi (strain CL Brener)); assay: Trypanosoma cruzi tyrosyl tRNA synthetase (TcYRS) SOP; type: functional; conditions: 30 µM
[11] = target: Chromo domain-containing protein 1 (Saccharomyces cerevisiae (strain ATCC 204508 / S288c) (Baker's yeast)) (UniProt P32657); assay: ScCHD-1 Enzyme Inhibition Assay; type: functional; conditions: 30 µM; note: in the data most compounds retested in dose-response had high values
Chromo domain-containing protein 1 (Saccharomyces cerevisiae (strain ATCC 204508 / S288c) (Baker's yeast)), sequence (P32657 whole entry, the tested form may be a part): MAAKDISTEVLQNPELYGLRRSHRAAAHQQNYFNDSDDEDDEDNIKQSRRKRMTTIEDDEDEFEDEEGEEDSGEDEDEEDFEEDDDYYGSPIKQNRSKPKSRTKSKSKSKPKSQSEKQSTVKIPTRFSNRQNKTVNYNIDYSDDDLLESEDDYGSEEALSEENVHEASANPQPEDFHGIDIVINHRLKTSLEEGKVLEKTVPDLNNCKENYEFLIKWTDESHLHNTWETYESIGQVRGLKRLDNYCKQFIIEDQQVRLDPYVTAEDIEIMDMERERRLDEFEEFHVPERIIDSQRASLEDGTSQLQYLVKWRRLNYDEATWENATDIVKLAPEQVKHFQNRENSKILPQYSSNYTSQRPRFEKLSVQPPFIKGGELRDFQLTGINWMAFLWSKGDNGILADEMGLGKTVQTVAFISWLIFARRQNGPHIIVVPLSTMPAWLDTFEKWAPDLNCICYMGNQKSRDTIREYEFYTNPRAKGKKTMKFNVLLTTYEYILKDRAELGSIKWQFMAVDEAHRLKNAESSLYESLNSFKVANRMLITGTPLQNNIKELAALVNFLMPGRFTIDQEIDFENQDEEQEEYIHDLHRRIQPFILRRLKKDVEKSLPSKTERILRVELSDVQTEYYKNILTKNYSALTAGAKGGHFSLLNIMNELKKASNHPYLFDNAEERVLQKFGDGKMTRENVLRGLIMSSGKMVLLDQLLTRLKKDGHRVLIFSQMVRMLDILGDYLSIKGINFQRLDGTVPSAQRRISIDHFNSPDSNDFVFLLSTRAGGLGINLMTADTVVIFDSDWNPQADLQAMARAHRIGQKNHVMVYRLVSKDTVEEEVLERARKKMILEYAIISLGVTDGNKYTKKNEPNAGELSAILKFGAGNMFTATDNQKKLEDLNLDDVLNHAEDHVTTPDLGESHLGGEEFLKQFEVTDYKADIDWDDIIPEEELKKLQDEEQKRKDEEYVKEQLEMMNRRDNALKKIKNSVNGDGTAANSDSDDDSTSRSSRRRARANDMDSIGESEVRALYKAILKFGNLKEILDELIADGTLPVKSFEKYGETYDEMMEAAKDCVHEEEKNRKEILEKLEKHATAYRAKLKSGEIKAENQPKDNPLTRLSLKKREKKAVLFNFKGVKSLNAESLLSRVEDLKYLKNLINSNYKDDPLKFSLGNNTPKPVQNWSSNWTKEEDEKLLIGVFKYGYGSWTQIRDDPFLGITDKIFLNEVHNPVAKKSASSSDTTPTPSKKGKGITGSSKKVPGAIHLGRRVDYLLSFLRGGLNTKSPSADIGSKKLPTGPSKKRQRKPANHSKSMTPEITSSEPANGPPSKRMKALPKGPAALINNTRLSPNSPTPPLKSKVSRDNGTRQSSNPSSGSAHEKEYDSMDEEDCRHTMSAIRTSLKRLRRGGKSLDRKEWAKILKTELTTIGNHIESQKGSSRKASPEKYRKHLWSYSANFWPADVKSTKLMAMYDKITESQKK

Sialic acid-binding Ig-like lectin 9 (Homo sapiens), sequence (Q9Y336 whole entry): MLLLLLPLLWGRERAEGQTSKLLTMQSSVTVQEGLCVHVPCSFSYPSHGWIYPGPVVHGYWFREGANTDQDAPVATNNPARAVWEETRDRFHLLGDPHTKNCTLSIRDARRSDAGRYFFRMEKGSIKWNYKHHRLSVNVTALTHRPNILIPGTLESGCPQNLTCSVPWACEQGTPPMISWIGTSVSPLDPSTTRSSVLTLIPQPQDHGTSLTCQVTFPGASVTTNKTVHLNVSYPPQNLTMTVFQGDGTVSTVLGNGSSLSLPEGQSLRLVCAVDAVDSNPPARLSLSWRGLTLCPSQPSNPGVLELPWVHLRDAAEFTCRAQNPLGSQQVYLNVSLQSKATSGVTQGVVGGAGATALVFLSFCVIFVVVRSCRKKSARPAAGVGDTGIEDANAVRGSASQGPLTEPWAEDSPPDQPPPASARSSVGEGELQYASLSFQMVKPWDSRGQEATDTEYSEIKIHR
Protein translocase subunit SecA (Escherichia coli (strain K12)), sequence (P10408 whole entry): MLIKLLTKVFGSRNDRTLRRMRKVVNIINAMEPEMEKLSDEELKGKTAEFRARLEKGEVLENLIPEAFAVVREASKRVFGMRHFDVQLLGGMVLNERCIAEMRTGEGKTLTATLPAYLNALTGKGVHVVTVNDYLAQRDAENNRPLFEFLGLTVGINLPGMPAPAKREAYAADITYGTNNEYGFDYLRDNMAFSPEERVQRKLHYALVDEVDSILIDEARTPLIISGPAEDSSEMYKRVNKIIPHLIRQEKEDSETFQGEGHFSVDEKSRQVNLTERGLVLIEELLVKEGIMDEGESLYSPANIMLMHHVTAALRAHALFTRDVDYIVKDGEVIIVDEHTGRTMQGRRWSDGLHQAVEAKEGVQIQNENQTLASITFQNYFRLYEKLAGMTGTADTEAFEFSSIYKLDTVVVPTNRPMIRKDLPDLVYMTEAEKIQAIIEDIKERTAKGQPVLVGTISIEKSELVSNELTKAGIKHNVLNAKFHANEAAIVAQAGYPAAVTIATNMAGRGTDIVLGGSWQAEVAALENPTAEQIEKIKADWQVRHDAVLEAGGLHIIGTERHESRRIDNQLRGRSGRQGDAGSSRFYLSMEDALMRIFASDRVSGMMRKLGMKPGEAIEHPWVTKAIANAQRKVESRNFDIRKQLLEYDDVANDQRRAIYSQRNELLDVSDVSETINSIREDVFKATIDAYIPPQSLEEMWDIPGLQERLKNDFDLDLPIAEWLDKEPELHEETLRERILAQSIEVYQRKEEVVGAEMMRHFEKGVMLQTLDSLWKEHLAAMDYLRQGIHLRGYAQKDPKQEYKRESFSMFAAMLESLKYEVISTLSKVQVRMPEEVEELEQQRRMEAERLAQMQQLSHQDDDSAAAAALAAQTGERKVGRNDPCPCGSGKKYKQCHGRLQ

Row | Structure (SMILES) | Percent Effect [1] [%] | Percent Effect [2] [%] | Percent Effect [3] [%] | Percent Effect [4] [%] | Percent Effect [5] [%] | Percent Effect [6] [%] | Percent Effect [7] [%] | Percent Effect [8] [%] | Percent Effect [9] [%] | Percent Effect [10] [%] | Percent Effect [11] [%]
1 | CC(C)NC(=O)c1ccc2c(c1)nc1n2CCN(c2ccccc2)C1 | -1.74 | -17.3 | 16.6 | 5.54 | -1.97 | -9.68 | 15.3 | -10.5 | 26.5 | 33.3 | -10.5
2 | CCC(C)c1noc(C2CCN(C(=O)c3cccs3)CC2)n1 (configuration not stated) | -0.878 | 7.79 | 1.18 | 3.86 | -2.65 | -2.76 | 13.8 | 23.9 | 4.3 | 11.1 | -1.15
3 | Cc1ccoc1C(=O)N1CCO[C@H]2[C@H](OCC3CCOCC3)CC[C@@H]21 | -3.5 | 5.33 | -1.93 | 2.92 | 5.02 | -48.9 | -0.513 | -9.79 | 2.08 | -5 | -3.9
4 | O=C1CC(c2ccncc2)c2c(c(C(=O)O)cn2-c2ccc(F)cc2)N1 (configuration not stated) | -3.81 | 12 | -34.9 | -1.44 | -3.14 | -3.35 | 13.7 | 4.82 | 8.47 | 15.4 | -5.97
5 | O=C(c1ccncc1)N1CCCn2c(CN3CCCCC3)nnc2C1 | -3.23 | 2.67 | 9.49 | 2.61 | 4.13 | -5.36 | 5.9 | -3.57 | 5.32 | -1.28 | 1.13
6 | Cc1ccc(NC2CCN(C(=O)CCNS(C)(=O)=O)CC2)nn1 | -4.31 | -2.7 | -5.25 | 9 | -0.279 | -5.36 | -5.21 | 2.45 | 1.98 | 6.1 | 7.54
7 | NC(=O)C(CNC(=O)Cc1ccc(F)cc1)Cc1ccc(F)cc1 (configuration not stated) | -4.48 | 2.63 | -46.9 | -3.44 | -4.19 | 0 | 11.4 | 19.6 | 0 | 0 | -3.68
8 | COCc1cccc(CNC(=O)CN2CCCC2c2noc(C)n2)c1 (configuration not stated) | -2.68 | 23.7 | -2.93 | 3.2 | 5.83 | -2.68 | 15.5 | 1.75 | 4.41 | 24.4 | -13
9 | Cn1cnc(S(=O)(=O)NCCN2CCCCCC2=O)c1Cl | -8.78 | 5.41 | -41.8 | 6.15 | -3.87 | -0.802 | 0.721 | 17.8 | -0.493 | -6.17 | -8.21
10 | COc1cc(C)nc(N2CCN(C(=O)CCc3cscn3)CC2)n1 | 1.16 | 2.7 | -1.3 | 0.273 | -6.95 | 1.91 | 11.4 | 0.884 | 5.82 | 9.76 | -3.75
11 | CCn1cnnc1C1CCN(C(=O)COc2ccccc2)CC1 | -7.35 | 13 | -3.46 | -2.33 | 4.6 | -0.21 | 5.74 | 7.87 | 4.76 | 11.8 | -22.2
12 | Cc1cc(F)ccc1CNCCn1cccn1 | -2.76 | -1.39 | -3.57 | 0.503 | 5.15 | -0.883 | 8.95 | 1.75 | 1.05 | 2.56 | -0.034
13 | Cc1cccc(C2(C(=O)NCCCn3cccn3)CC2)c1 | -2.92 | 19.2 | -1.18 | 14.6 | 2.94 | 17.3 | 10.5 | 8.26 | 3.23 | 15 | -6.34
14 | COc1ccc(-c2nc(CN3CCN(CCO)CC3)co2)cc1 | -2.39 | 20.8 | -11.9 | -1.67 | 8.8 | 4.98 | 15.2 | 29 | 5.83 | 24.4 | -9.19
15 | CCOc1ccc(NC(=O)c2cnc(N3CCCC3)nc2C)cc1 | -4.12 | 5.2 | -3.01 | -0.674 | 1.48 | 3.23 | 5.22 | 11.8 | 4.23 | 16.7 | -8.66
16 | c1ccc(-c2ccc3nc(C4CCN(CC5CC5)CC4)nn3c2)cc1 | 4.34 | -5.48 | 2.06 | 4.55 | 0.992 | 3.99 | 6.08 | -16.5 | 4.17 | 3.7 | 0.798
17 | CCc1noc(C(C)N2CCN(Cc3ncc(C(C)(C)C)o3)CC2)n1 (configuration not stated) | 1.4 | 28.9 | -4.2 | -2.15 | -3.38 | 0.383 | 15 | 26 | 3.43 | 9.76 | -10.7
18 | O=C(CCc1nccs1)N1CCN(c2ncccn2)CC1 | -10.4 | -7.79 | -1.74 | -4.24 | 7.93 | -0.632 | 9.3 | 1.03 | 5.71 | 18.8 | -11
19 | CN(Cc1cn2c(n1)CN(C1CCOC1)CC2)Cc1ccco1 (configuration not stated) | 0.0628 | 5.33 | 0.778 | 1.26 | 5.99 | -58.2 | 16.1 | 15.2 | 6.25 | 20 | -10.2
20 | Cc1cc(S(=O)(=O)NCc2cccc(C(=O)N3CCCC3)c2)c(C)s1 | -4.9 | 13 | -3.16 | -6.78 | 4.21 | -1.9 | 10.1 | 15.2 | 5.71 | 21.2 | -17.7
21 | COc1cc(C)ccc1OCCC(=O)N1CCCC1Cn1cccn1 (configuration not stated) | -6.85 | 15.8 | -7.6 | 14.4 | 3.64 | -1.44 | 0.254 | 1.25 | 5.42 | 13.6 | -6.6
22 | COc1c(CNCC(O)c2cccc(F)c2)c(C(C)C)nn1C (configuration not stated) | 2.75 | 10.4 | -6.14 | -13.3 | -4.6 | -0.21 | 18.7 | 5.92 | 9.52 | 14.1 | -15.9
